The values that follow come from the supplement of paper PMC10941209.

The experiment relates to HFF. Briefly: cell viability relative to DMSO control; higher = less cytotoxic. Conditions: 1 µM; 72 h. How it is done:
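Single-dose cytotoxicity screen of the MMV Pandemic Response Box at 1 uM on human foreskin fibroblasts (HFF), 72 h at 37 C. Viability measured by MTT (OD 550 nm) and normalised to the DMSO control (% survival).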
Turning to `Clc1cccc(-c2nnc(-c3ccccc3)o2)c1`, the cell viability (as a rule, the share of living cells, or the viability signal relative to a control) is 64.1%.

Take `O=C(Nc1[nH]c(=O)ncc1F)c1ccccc1`: the cell viability was 64.8%.

As to `Cc1nc2ccc(Oc3ccccc3)cc2c2c1CCN2CCc1ccccc1`, the cell viability amounted to 76.7%.

`N#CCN1C(=O)COc2cc(F)c(N3C(=O)c4ccccc4C3=O)cc21` gave a cell viability of 63.5%.

In turn, `O=C(O)C[C@H]1CC[C@H](c2ccc(-c3ccc(Nc4ccc(C(F)(F)F)nc4)cn3)cc2)CC1` registered a cell viability of 67.6%.

`O=C(CCCC(F)(F)F)N1CCC(c2nc(-c3nccs3)no2)CC1`: the cell viability worked out at 67.4%.

In the case of `O=c1cc(Nc2ccc3ccccc3c2)[nH]c(=O)[nH]1`, the cell viability turned out to be 65.6%.

As to `CCOC(=O)N[C@@H]1CC[C@@H]2[C@@H](C1)C[C@H]1C(=O)O[C@H](C)[C@H]1[C@H]2/C=C/c1ccc(-c2cccc(F)c2)cn1`, the cell viability was determined as 55.3%.

The compound `CC(C)Nc1nc2cc(Cl)c(Cl)cc2n1[C@H]1O[C@@H](CO)[C@H](O)[C@@H]1O` gave a cell viability of 67.8%.

Turning to `C[C@@H]1O[C@@H]1P(=O)(O)O`, the cell viability was 65%.

With `COc1cc(C2C3=C(CC(C)(C)CC3=O)Nc3ccccc3N2C(C)=O)ccc1OCc1ccccc1` (stereo not given), the cell viability came out at 67.1%.

`Clc1ccc(COC(Cn2ccnc2)c2ccc(Cl)cc2Cl)c(Cl)c1` (stereo not given) yielded a cell viability of 66.8%.

Compound `Cc1cc(C)n2nc(C(=O)NS(=O)(=O)c3c(C)cccc3OC(F)(F)F)nc2n1` yielded a cell viability of 72.2%.

The compound `CC(C)(C)c1ccc(C(Cn2cccc(C(F)(F)F)c2=O)NC2Cc3ccccc3C2)cc1` (stereo not given) returned a cell viability of 67.8%.

In turn, `O=C(O)COc1cccc2c1CC[C@](O)(COC(=O)N(c1ccccc1)c1ccccc1)C2` registered a cell viability of 68.5%.

Regarding `O=C1CCC(N2C(=O)c3ccccc3C2=O)C(=O)N1` (stereo not given), the cell viability was found to be 59%.

`FC(F)(F)Oc1ccc(Nc2ccc3cccc(Cl)c3n2)cc1` showed a cell viability of 56.3%.

In turn, `COc1ccc(C[C@@H](C)[C@@H](C)Cc2ccc(OC)c(OC)c2)cc1OC` yielded a cell viability of 65.2%.

In the case of `Cc1cccc(C)c1C(=O)Nc1nc(-c2ccccn2)cc2ccccc12`, the cell viability came out at 74.7%.

The compound `COc1cc(C)c2c(Oc3cccc(C(F)(F)F)c3)c(OC)cc(NC(C)CCCN)c2n1` (stereo not given) had a cell viability of 61.2%.

`CCN(CC)S(=O)(=O)c1ccc(Cl)c(C(=O)Nc2sc3c(c2C#N)CCCC3)c1` came in with a cell viability of 60.2%.

For the compound `CCCCCCC1c2ccc(O)cc2Oc2cc(O)ccc21`, the cell viability stood at 72.2%.

In the case of `NC(=O)c1c(N)sc2c1CCCCC2`, the cell viability was 74.1%.

For `C=C(C)[C@@H]1CC[C@]2(C(=O)O)CC[C@]3(C)[C@H](CC[C@@H]4[C@@]5(C)CC[C@H](O)C(C)(C)[C@@H]5CC[C@]43C)[C@@H]12`, the cell viability was 69.3%.

`O=P(O)(O)C(CCCc1cccc(Oc2ccccc2)c1)S(=O)(=O)O` (stereo not given) yielded a cell viability of 74.4%.

`CC(C)/N=c1\cc2n(-c3ccc(Cl)cc3)c3ccccc3nc-2cc1Nc1ccc(Cl)cc1` showed a cell viability of 72.6%.

Compound `Cc1c(CN(C)C(=O)/C=C/c2cnc3c(c2)C(C)(C)C(=O)N3)oc2ccccc12` yielded a cell viability of 63.6%.

In the case of `CC(=N)N1CC[C@H](SC2=C(C(=O)O)N3C(=O)[C@@H]([C@@H](C)O)[C@H]3C2)C1`, the cell viability stood at 63.8%.

With `CC[C@@H]1C(=O)OC[C@@H]1Cc1cncn1C`, the cell viability worked out at 62.8%.

Take `COC1CC2CCC(C)C(O)(O2)C(=O)C(=O)N2CCCCC2C(=O)OC(C(C)CC2CCC(OCCO)C(OC)C2)CC(=O)C(C)/C=C(\C)C(O)C(OC)C(=O)C(C)CC(C)/C=C/C=C/C=C/1C` (stereo not given): the cell viability was determined as 60.8%.

Compound `CCOCc1nc2c(N)nc3ccccc3c2n1CC(C)(C)O` came in with a cell viability of 70.5%.

The compound `OB1OCc2cc(Cl)ccc21` registered a cell viability of 68.1%.

As to `Cc1ccccc1NC(=O)Nc1cccc([N+](=O)[O-])c1`, the cell viability was 71.1%.

`CC[C@H]1OC(=O)[C@H](C)[C@@H](O[C@H]2C[C@@](C)(OC)[C@@H](O)[C@H](C)O2)[C@H](C)[C@@H](O[C@@H]2O[C@H](C)C[C@H](N(C)C)[C@H]2O)[C@](C)(O)C[C@@H](C)C(=O)[C@H](C)[C@@H](O)[C@]1(C)O` came in with a cell viability of 71.6%.

`O=S(=O)(NCB(O)O)c1cc2c(Cl)ccc(Cl)c2s1` gave a cell viability of 68%.

`O=C(NN1C(=O)[C@@H]2[C@@H]3C=C[C@@H]([C@H]4C[C@@H]34)[C@@H]2C1=O)c1ccc(C(F)(F)F)cc1` registered a cell viability of 71.8%.

`CCOC(=O)N1CCN(c2ccc(Cl)cc2)CC1`: the cell viability amounted to 64%.

`CCc1cc(Cc2cnc(N)nc2N)cc2c1N(C)CCC2C` (stereo not given) displayed a cell viability of 71.9%.

Consider `CC(C)(C)c1ccc(OCCn2nc(C(=O)O)c3ccccc3c2=O)cc1`, for which the cell viability stood at 70%.

With `c1cnc(NCc2ccc(CNc3ncccn3)cc2)nc1`, the cell viability came out at 67.2%.
